Where two headings read alike, the source gives them in different places. The whole screen tested about 13,000 compounds, of which about 3,200 (25%) showed an effect of 50% or more. The list shows a part of the results.
Test system: P. falciparum stage V gametocytes
Set-up: BacTiter-Glo ATP luminescence viability of purified stage V gametocytes in 384-well plates, per cent inhibition versus DMSO
Settings: 48 h, 5 µM, inhibitor

| Structure (SMILES) | % Inhibition [%] | % Inhibition (% Inhibition) [%] |
| --- | --- | --- |
| CC(CN1CCN(C)CC1)C(=O)Nc1ccc(-c2cccc(-c3nc4ccc(C(F)(F)F)cc4[nH]3)c2)cc1 (stereo not drawn) [TCMDC-137149] | 40.39 |  |
| Cc1[nH]c(C)c(-c2ccc(OCCn3cnc(Cl)c3Cl)cc2)c(=O)c1Br [TCMDC-134570] | -18.53 |  |
| Cc1cc(N)c2cc(NC(=O)c3cccc(C(=O)Nc4ccc5nc(C)cc(N)c5c4)c3)ccc2n1 [TCMDC-139410] | 73.19 |  |
| CCN(CC)CCCC(C)Nc1c2ccccc2nc2c1ccc1ccccc12 (stereo not shown) [TCMDC-137517] | 51.71 |  |
| Oc1cc2c(cc1CN1CCN(Cc3ccccc3F)CC1)CCC2 [TCMDC-125013] | -13.06 |  |
| O=C(NCCCCN1CCC(c2ccc3c(c2OCC2COCO2)CCCC3)CC1)c1ccc(-c2ccc(C(F)(F)F)cc2)cc1 (stereo not drawn) [TCMDC-138770] | 14.16 |  |
| CN1CCN(c2ccc(Nc3ncc([N+](=O)[O-])c(Nc4ccccc4O)n3)cc2)CC1 [TCMDC-141372] | 99.51 |  |
| CCOc1ccc(N(CC)S(=O)(=O)c2cc(Br)cc3c2N(C(=O)C2CC2)CC3)cc1 [TCMDC-125469] | 14.82 |  |
| CC1=C(C(=O)NC2CCC(CN3CCC(c4c[nH]c5ccccc45)CC3)CC2)Cc2ccccc21 (stereo not shown) [TCMDC-139765] |  | -59.52 |
| CC1(C)N=C(N)N=C(N)N1CCc1ccccc1 [TCMDC-125516] | 9.542 |  |
| CC(CN(C)C)C(=O)Nc1cccc(-c2ccc(-c3nc4cc(F)ccc4[nH]3)s2)c1 (stereo not shown) [TCMDC-137114] | -16.25 |  |
| Cc1ccc(C(c2nnnn2C2CCCC2)N(Cc2ccco2)Cc2ccccc2Cl)cc1 (stereo not shown) [TCMDC-123569] | 15.39 |  |
| C=CCN1C(=O)c2[nH]nc(-c3cc(C)c(C)cc3O)c2C1c1cccc(Br)c1 (stereo not drawn) [TCMDC-124621] | 9.594 |  |
| CCc1c(CCNCCCCCCNCCc2ccc([N+](=O)[O-])cc2)ccc(OC)c1OC [TCMDC-132066] | 101.3 |  |
| CN(C)CCN(C)Cc1ccc(-c2ccc(NC(=O)c3cccc(Cl)c3)cc2)cc1 [TCMDC-132593] | 39.43 |  |
| COc1ccc(-c2csc3ncnc(Cl)c23)cc1OC [TCMDC-125316] | 38.88 |  |
| Cc1cc(NC2CCN(Cc3ccccc3)CC2)nc(NCCCCc2ccccc2)n1 [TCMDC-138304] | 79.92 |  |
| CCN(CC)CCN(Cc1ccc(-c2ccc(C(F)(F)F)cc2)cc1)C(=O)Cn1c(SCc2ccc(F)cc2)nc(=O)c2ccccc21 [TCMDC-140983] | 87.16 |  |
| NC1=NC(c2ccccc2)(c2ccccc2)C(=O)N1CCOc1ccccc1 [TCMDC-136493] | -46.39 |  |
| OCCCCCCNc1ccnc2[nH]c3ccc(I)cc3c12 [TCMDC-131830] | 10 |  |
| O=C(C=C1c2ccccc2-c2ccccc21)NC1CCC(CN2CCC(c3c[nH]c4ccccc34)CC2)CC1 (stereo not shown) [TCMDC-139906] |  | -40.53 |
| COc1cc2nc(-c3ccccc3)nc(N3CCN(C(=O)c4ccco4)CC3)c2cc1OC [TCMDC-125059] | -9.427 |  |
| COCCNC(=O)C1CCN(C(c2ccc(Cl)cc2)c2ccc(Cl)cc2)CC1 [TCMDC-135519] | -9.136 |  |

| Structure (SMILES) | % Inhibition [%] | % Inhibition (% Inhibition) [%] |
| --- | --- | --- |
| CN(C)c1ccc(CN2CCC(NC(=O)c3ccc(-c4cccc(F)c4)s3)CC2)cc1 [TCMDC-134327] | -0.6628 |  |
| O=C(NCCCCN1CCC(c2ccc3c(c2OCCOCCO)CCCC3)CC1)c1ccc(-c2ccc(C(F)(F)F)cc2)cc1 [TCMDC-138762] | 96.11 |  |
| CC1=C(C(=O)NC2CCC(CN3CCC(c4c[nH]c5ccccc45)CC3)CC2)Cc2ccccc21 (stereo not shown) [TCMDC-139755] |  | 71.55 |
| O=c1cc(NCCCNCc2cc3ccccc3s2)[nH]c2ccccc12 [TCMDC-140234] | -96.03 |  |
| CN(CCO)Cc1cccc(-c2ccc(NC(=O)c3cccc(C#N)c3)cc2)c1 [TCMDC-132671] | -45.65 |  |
| O=[N+]([O-])c1cccc(NC(=S)N2CCCN(Cc3ccc(C(F)(F)F)cc3)CC2)c1 [TCMDC-141016] | 26.08 |  |
| CC(C)c1ccc(N2CCN(CCCCNC(=O)c3ccc(NC(=O)c4cc(Cl)cc(Cl)c4)cc3)CC2)cc1 [TCMDC-138232] | -31.61 |  |
| CN(C)Cc1ccc(-c2cccc(NC(=O)c3cccc(Cl)c3)c2)cc1 [TCMDC-132644] | -4.056 |  |
| CC(C)N1CCC(N(Cc2ccc(-c3ccc(C(F)(F)F)cc3)cc2)C(=O)Cn2c(SCc3cccc(F)c3F)cc(=O)c3c2CCC3)CC1 [TCMDC-141320] | 98.3 |  |
| CC(Cc1ccc(CN2CCN(Cc3ccccc3)CC2)cc1)NCC(O)c1cccc(C(F)(F)F)c1 (stereo not drawn) [TCMDC-131534] | 42.03 |  |
| CC1(C)N=C(N)N=C(N)N1OCCCOc1cccc(Cl)c1 [TCMDC-131762] | 16.24 |  |
| Nc1ccc(-c2ccc3ccnc(N)c3c2)cn1 [TCMDC-133428] | 40.89 |  |
| CN(C(=O)/C=C/c1cc(C(F)(F)F)ccc1F)C1CCN(CCCCCNC(=O)/C=C/c2ccc(Cl)c(Cl)c2)CC1 [TCMDC-139991] | -46.39 |  |
| CC(C)(C)c1ccc(CN2CCC(CNC(=O)c3cc(-c4cccc(Cl)c4)cs3)C2)cc1 (stereo not drawn) [TCMDC-134446] | 98.88 |  |
| COc1cc(Nc2nccc(N3CCC(NC(=O)c4cccc(C#N)c4)C3)n2)cc(OC)c1OC (stereo not drawn) [TCMDC-133620] | 1.02 |  |
| CC(C)(C)c1ccc(N2C(N)=NC(N)=NC2(C)C)cc1 [TCMDC-137713] | 2.693 |  |
| CNC(=O)c1ccc2nc(-c3ccc(-c4ccccc4)cc3)n(CC3CCN(CC4CCCC4)CC3)c2c1 [TCMDC-136523] | 25.32 |  |
| O=c1c(Br)c(C(F)(F)F)[nH]c2ccc(Oc3ccccc3)cc12 [TCMDC-135798] | -15.2 |  |
| O=C(/C=C/C=C/c1ccccc1)NC1CCC(CN2CCC(c3c[nH]c4ccccc34)CC2)CC1 (stereo not shown) [TCMDC-139708] | 100.6 |  |
| NCC1CCCN1Cc1cccc(-c2ccc(-c3nc4ccccc4[nH]3)s2)c1.O=C(O)C(F)(F)F (stereo not shown) [TCMDC-132987] | 77.53 |  |
| O=C(Nc1cccc(F)c1)N(Cc1ccc(-c2ccc(CN3CCNCC3)cc2)cc1)C1CCN(Cc2ccccc2)CC1 [TCMDC-139654] | 96.89 |  |
| NC(N)=NC(=O)Nc1cc(Cl)c(Cl)c(C(F)(F)F)c1 [TCMDC-137511] | -11.78 |  |
| COc1cc(/C=C/C(=O)NCC(CCNc2cc(=O)c3ccccc3[nH]2)NCc2cc(Br)cc(Br)c2)cc(OC)c1 (stereo not shown) [TCMDC-140217] | -26.95 |  |

| Structure (SMILES) | % Inhibition [%] | % Inhibition (% Inhibition) [%] |
| --- | --- | --- |
| CCc1nc2nc(C)cc(Nc3ccc4c(c3)OCCO4)n2n1 [TCMDC-125299] | -0.3909 |  |
| O=C(C=C1c2ccccc2-c2ccccc21)NC1CCC(CN2CCC(c3c[nH]c4ccccc34)CC2)CC1 (stereo not shown) [TCMDC-139918] |  | -14.57 |
| CCc1c(C(=O)NC2CCC(N3CCC(c4ccccc4OC)CC3)CC2)[nH]c2ccc(Br)cc12 (stereo not drawn) [TCMDC-133499] | -52.27 |  |
| c1ccc(CCNCc2ccc(-c3cccc(CNc4ccc5ncccc5c4)c3)cc2)cc1 [TCMDC-140720] | 4.928 |  |
| COc1ccc(NS(=O)(=O)c2ccc(C(=O)Nc3ccc(OC(F)(F)F)cc3)cc2)cc1N1CCN(CC2CC2)CC1 [TCMDC-136298] | -1.186 |  |
| CCC1=C(C[C@H]2NCCc3cc(OC)c(OC)cc32)C[C@H]2c3cc(OC)c(OC)cc3CCN2C1 [TCMDC-131825] | 95.62 |  |
| COc1ccc2ncc(C#N)c(CCN3CCC(NCc4ccc5c(n4)NC(=O)CS5)CC3)c2n1 [TCMDC-135188] | -9.823 |  |
| Cc1sc(N2CCN(C)CC2)nc1C(=O)Nc1ccc(F)cc1C(F)(F)F [TCMDC-134302] | -2.511 |  |
| O=C(/C=C/c1ccc(Cl)c(Cl)c1)NCCCCCCN1CCCN(C(=O)Nc2ccc(F)c(F)c2)CC1 [TCMDC-135938] | -42.76 |  |
| COc1ccc2nc(N)nc(C)c2c1 [TCMDC-123907] | 15.32 |  |
| CC(C)CNCc1cccc(-c2ccccc2CNC2CCN(Cc3ccccc3)CC2)c1 [TCMDC-140469] | 76.18 |  |
| CN(C)CCOc1cc(NC(=O)Nc2ccc3c(c2)CCCC3=O)ccc1I [TCMDC-139187] | -8.397 |  |
| Cc1cccc(-c2nc(Nc3ccncc3)c3ccc([N+](=O)[O-])cc3n2)n1 [TCMDC-134702] | 85.91 |  |
| Cc1cccc(CCCNC(=O)CN(c2cccc(C(F)(F)F)c2)S(=O)(=O)c2ccc(C(F)(F)F)cc2)c1 [TCMDC-136508] | -41.52 |  |
| Cc1ccc(C(=O)Nc2ccc(Nc3ccnc4cc(-c5nccs5)ccc34)cc2O)cc1 [TCMDC-138298] | 75.39 |  |
| Cc1ncc([N+](=O)[O-])n1CCOC(=O)NC(NCC1COc2ccccc2O1)C(Cl)(Cl)Cl (stereo not shown) [TCMDC-125611] | 93.51 |  |
| Oc1ccc2[nH]c(-c3ccc(OC(F)(F)F)cc3)nc2c1CNC1CCCC1 [TCMDC-136530] | -82.26 |  |
| Cc1cc(N[C@@H](Cc2ccccc2)C(=O)NCc2cccc(F)c2)nc(NCc2ccccc2C)n1 [TCMDC-134903] | -28.89 |  |
| O=C(CC1CCCC1)N(Cc1ccc(-c2ccc(CNC3Cc4ccccc4C3)cc2)cc1)CC1CCCCN1 (stereo not drawn) [TCMDC-141446] | 118.1 |  |
| CCN(CC)CCN(Cc1ccc(-c2ccc(C(F)(F)F)cc2)cc1)C(=O)CN1C(CCc2cccc(F)c2F)=NS(=O)(=O)c2ccccc21 [TCMDC-141806] | 67.96 |  |
| CCCCNC(=O)[C@H](CC1CCCCC1)NC(=O)c1ccc(O)c(-c2cccc(C(F)(F)F)c2)c1 [TCMDC-140812] | 31.87 |  |

From PMC4552634, “A New Set of Chemical Starting Points with Plasmodium falciparum Transmission-Blocking Potential for Antimalarial Drug Discovery” (PLoS ONE, 2015)
